Experimental findings from PubChem BioAssay (NCATS) are described below.

Results filed as inconclusive are left out. A number with no mark means an inactive call. Active and inactive are the calls of the source. Calls follow the shape of the dose curve; as a rule, active = well fitted curve in the direction sought with a large enough effect; inconclusive = small, poorly fitted or top-dose-only effect, or another doubt; inactive = no such curve, though single readings can be large; an effect the other way counts as inactive or inconclusive.

Assay [1] concerns the target Rap guanine nucleotide exchange factor 3 (Homo sapiens) (UniProt O95398). As to the kind of experiment: Confirmatory qHTS for antagonist of cAMP-regulated guanine nucleotide exchange factor 3 (EPAC1) (AID 1645880). Also: nearly all actives have a fitted effect of over 55% in size. Also: potency is read from the fitted curve at half-maximal effect.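 As to activity, negative = inhibition: plate controls were DMSO only for no effect and full effect of the ATA control for full effect.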 As to conditions: EPAC1 Rap1B-BODIPY-GDP exchange, fluorescence; activity, negative = inhibition: at 115 µM (top of the series). Summed up: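 Released BODIPY-GDP fluoresces less than Rap1-bound BODIPY-GDP; the signal is followed at 480/540 nm at 5-min intervals over 30 min, after 5 min at room temperature. Reactions contain 100 nM EPAC1, 250 nM RAP1B-BODIPY-GDP and 50 uM GDP; results are normalized to ATA and DMSO.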
In general terms: In qHTS, concentration-response curves come from the screen itself.

Assay [2] shares this target. As to the kind of experiment: Confirmatory qHTS for agonist of cAMP-regulated guanine nucleotide exchange factor 3 (EPAC1) (AID 1645881). Also: nearly all actives have a fitted effect of over 75% in size. Also: potency is read from the fitted curve at half-maximal effect.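 As to activation: EPAC1 catalysed release of BODIPY-GDP from Rap1B seen as fluorescence loss; 100% = effect of cAMP agonist control.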 The settings on record: EPAC1 Rap1B BODIPY-GDP exchange fluorescence; series mostly up to 154 µM.
Assay [3] concerns the target Rap guanine nucleotide exchange factor 4 (Homo sapiens) (UniProt Q8WZA2). As to the kind of experiment: Confirmatory qHTS for agonist of cAMP-regulated guanine nucleotide exchange factor 4 (EPAC2) (AID 1645884).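 Also: nucleotide exchange releases bodipy-GDP from Rap1 and this lowers its fluorescence; nearly all actives have a fitted effect of over 65% in size.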 Also: potency is read from the fitted curve at half-maximal effect. As to activation: % is scaled to controls: 0 for no effect and ±100 for the full control effect. The settings on record: EPAC2 GEF activity, Rap1B-BODIPY-GDP fluorescence; series mostly up to 154 µM.
The target is the same in assay [4]. As to the kind of experiment: Confirmatory qHTS for antagonist of cAMP-regulated guanine nucleotide exchange factor 4 (EPAC2) (AID 1645885). Also: nearly all actives have a fitted effect of over 25% in size. Also: potency is read from the fitted curve at half-maximal effect. As to activity change, negative = inhibition: % is scaled to controls: 0 for no effect and ±100 for the full control effect. The settings on record: EPAC2 Rap1B-BODIPY-GDP exchange fluorescence, biochemical; series mostly up to 12.7 µM.
For assay [5], the target named is Rap guanine nucleotide exchange factor 3 (Homo sapiens) (UniProt O95398). The assay is described as follows: Counterscreen qHTS for antagonist of cAMP-regulated guanine nucleotide exchange factor 3 (EPAC1) (AID 1645888). Also: % of control where 0% means no effect. The settings on record: Rap1B-BODIPY-GDP nucleotide exchange, fluorescence; series mostly up to 154 µM. The method in brief: (§1)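 Rap1B-BODIPY-GDP 250 nM + GDP 50 uM; cpds 7-pt, final 9.74 nM–152 uM (activator mode) or from 7.32 nM upwards (inhibitor mode); RT; FI 480/540 nm at 5 and 30 min, then ± cAMP, reread.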
Rap guanine nucleotide exchange factor 3 (Homo sapiens), sequence (O95398 whole entry, looked up): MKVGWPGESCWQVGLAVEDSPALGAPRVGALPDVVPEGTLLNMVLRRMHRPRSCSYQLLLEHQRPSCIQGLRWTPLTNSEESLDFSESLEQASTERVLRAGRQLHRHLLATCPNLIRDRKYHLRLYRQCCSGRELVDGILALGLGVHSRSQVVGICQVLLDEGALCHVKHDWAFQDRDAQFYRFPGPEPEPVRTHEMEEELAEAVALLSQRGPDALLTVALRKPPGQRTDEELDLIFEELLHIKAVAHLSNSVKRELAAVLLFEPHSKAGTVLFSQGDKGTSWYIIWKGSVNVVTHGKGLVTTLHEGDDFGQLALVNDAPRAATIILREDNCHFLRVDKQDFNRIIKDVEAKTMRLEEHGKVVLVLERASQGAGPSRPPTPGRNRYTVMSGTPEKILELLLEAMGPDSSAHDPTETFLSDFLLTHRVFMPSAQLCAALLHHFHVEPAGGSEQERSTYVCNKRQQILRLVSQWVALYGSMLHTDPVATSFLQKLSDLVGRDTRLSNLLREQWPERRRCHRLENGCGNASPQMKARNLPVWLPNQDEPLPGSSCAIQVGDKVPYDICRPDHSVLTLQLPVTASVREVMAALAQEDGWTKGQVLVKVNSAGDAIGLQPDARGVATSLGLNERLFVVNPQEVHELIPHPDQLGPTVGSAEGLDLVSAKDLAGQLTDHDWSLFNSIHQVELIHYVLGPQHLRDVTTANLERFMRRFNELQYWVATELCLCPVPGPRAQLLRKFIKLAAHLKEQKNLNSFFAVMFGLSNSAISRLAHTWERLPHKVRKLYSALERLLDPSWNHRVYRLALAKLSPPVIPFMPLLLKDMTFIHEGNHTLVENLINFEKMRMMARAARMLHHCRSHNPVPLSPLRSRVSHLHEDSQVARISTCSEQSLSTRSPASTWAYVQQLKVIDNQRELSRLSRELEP
In general terms: Counterscreens check selectivity or assay interference.

Assay [6] shares this target. The assay is described as follows: Counterscreen qHTS for agonist of cAMP-regulated guanine nucleotide exchange factor 3 (EPAC1) (AID 1645889). Also: nearly all actives have a fitted effect of over 40% in size. Also: potency is read from the fitted curve at half-maximal effect. As to activation: % of control where 0% means no effect. The settings on record: EPAC1 Rap1B-BODIPY-GDP exchange, fluorescence; series mostly up to 154 µM. Summed up:
as §1

Rap guanine nucleotide exchange factor 4 (Homo sapiens), sequence (Q8WZA2 whole entry, looked up): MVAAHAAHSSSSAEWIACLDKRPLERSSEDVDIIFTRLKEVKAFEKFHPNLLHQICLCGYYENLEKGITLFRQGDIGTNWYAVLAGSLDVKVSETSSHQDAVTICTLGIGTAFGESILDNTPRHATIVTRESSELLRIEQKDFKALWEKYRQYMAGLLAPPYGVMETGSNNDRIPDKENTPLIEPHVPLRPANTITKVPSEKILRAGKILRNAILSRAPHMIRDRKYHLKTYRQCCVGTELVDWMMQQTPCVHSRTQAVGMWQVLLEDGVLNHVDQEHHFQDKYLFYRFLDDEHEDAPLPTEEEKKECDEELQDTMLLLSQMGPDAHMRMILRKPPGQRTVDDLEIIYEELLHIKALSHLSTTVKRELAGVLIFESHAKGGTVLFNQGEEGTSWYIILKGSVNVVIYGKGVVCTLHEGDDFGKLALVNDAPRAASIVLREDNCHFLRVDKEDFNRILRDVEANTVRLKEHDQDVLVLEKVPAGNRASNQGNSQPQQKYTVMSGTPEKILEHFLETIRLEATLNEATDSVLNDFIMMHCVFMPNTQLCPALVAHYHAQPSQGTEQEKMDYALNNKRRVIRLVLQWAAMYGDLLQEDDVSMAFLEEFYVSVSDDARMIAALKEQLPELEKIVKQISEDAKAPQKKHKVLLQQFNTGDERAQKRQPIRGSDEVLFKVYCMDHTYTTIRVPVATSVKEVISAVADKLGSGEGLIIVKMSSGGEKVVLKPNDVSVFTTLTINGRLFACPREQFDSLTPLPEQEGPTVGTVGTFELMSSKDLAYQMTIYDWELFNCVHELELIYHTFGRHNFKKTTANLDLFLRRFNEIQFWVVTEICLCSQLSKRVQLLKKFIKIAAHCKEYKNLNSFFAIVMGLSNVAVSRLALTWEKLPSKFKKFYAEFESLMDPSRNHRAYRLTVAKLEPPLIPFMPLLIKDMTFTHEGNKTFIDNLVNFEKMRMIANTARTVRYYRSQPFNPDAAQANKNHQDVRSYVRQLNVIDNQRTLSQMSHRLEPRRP

For the compound `CSc1ccc(/C=N/NC(=O)CN2CCN(Cc3ccc(Cl)cc3)CC2)cc1`, the Potency result in assay [1], in assay [2], in assay [3], in assay [4] and in assay [5] was “inactive” each time.

For the compound `COc1ccccc1NC(=O)CSc1nc2sc(C)c(C)c2c(=O)n1C`, the Potency result in assay [1], in assay [2] and in assay [4] was “inactive” each time. Further, the activation in assay [3] is 1.44% [at 17.1 µM, percent relative to cAMP agonist control]; in assay [6], 15.6% [at 30.8 µM]. Further, in assay [5], the activity change, negative = inhibition was -1.48% [at 30.8 µM].

Turning to `COc1cc(CNc2ccc(O)cc2)cc(Br)c1OCc1ccccc1`, the Potency entry in assay [1], in assay [2], in assay [3], in assay [4], in assay [5] and in assay [6] was “inactive” in each case.

Turning to `COc1ccc(NC(=O)N2CCN3CCCCC3C2)cc1OC` (stereo unspecified), the Potency result in assay [1], in assay [2], in assay [3], in assay [4], in assay [5] and in assay [6] was “inactive” each time.

With `CCN(CC(=O)Nc1ccc(OC)cc1)C(=O)Cc1cccs1`, in assay [1], the Potency is 67.5 µM (active). The Potency result in assay [2], in assay [3], in assay [4], in assay [5] and in assay [6] was “inactive” each time.

On to `COC(=O)c1cc2ccsc2n1Cc1cccc(F)c1`, for which the Potency result in assay [1], in assay [2], in assay [3], in assay [4], in assay [5] and in assay [6] was “inactive” throughout.

As to `COC(=O)c1cc(NC(=O)CC2SCCNC2=O)cc(C(=O)OC)c1` (stereo unspecified), the Potency result in assay [1], in assay [2] and in assay [4] was “inactive” in each case. The activation is 4.81% [at 17.1 µM, percent relative to cAMP agonist control] in assay [3] and 0.776% [at 30.8 µM] in assay [6]. In assay [5], the activity change, negative = inhibition was 6.38% [at 30.8 µM].

As for `COc1ccc(CNC(=S)N/N=C/c2ccc(OC)c(OC)c2)cc1`, the Potency result in assay [1], in assay [2], in assay [3], in assay [5] and in assay [6] was “inactive” throughout. Further, in assay [4], the Potency is 67.5 µM (active).

Consider `O=C1C2CCCN2C(c2ccccc2F)N1c1cccc(Cl)c1` (stereo unspecified), for which the Potency result in assay [1], in assay [2] and in assay [4] was “inactive” each time. Besides, the activation in assay [3] was 0.711% [at 17.1 µM, percent relative to cAMP agonist control]; in assay [6], 9.98% [at 30.8 µM]. Moreover, the activity change, negative = inhibition in assay [5] is -15.2% [at 30.8 µM].

As to `CCOC(=O)C1=CCN(S(=O)(=O)c2ccc(C)cc2)C1c1cccc(Cl)c1` (stereo unspecified), the Potency result in assay [1], in assay [2], in assay [3], in assay [4] and in assay [5] was “inactive” throughout.

As for `COc1ccc(-n2ccn(Cc3ccc(C)cc3)c(=O)c2=O)cc1OC`, the Potency entry in assay [1], in assay [2], in assay [3], in assay [4], in assay [5] and in assay [6] was “inactive” in each case.

Turning to `COc1cc(/C=C(\C#N)c2nc3ccc(C)cc3[nH]2)cc([N+](=O)[O-])c1O`, the Potency in assay [1] is 33.8 µM (active); in assay [4], 75.7 µM (active). Also, the Potency entry in assay [2], in assay [3], in assay [5] and in assay [6] was “inactive” each time.

With `COC(=O)CN1C(=S)N(c2ccc(OC)cc2)C(=O)/C1=C/c1ccc(N2CCOCC2)cc1`, the Potency entry in assay [1] and in assay [5] was “inactive” throughout. The Potency was 100 µM (active) in assay [2], 100 µM (active) in assay [3], 75.7 µM (active) in assay [4] and 28.2 µM (active) in assay [6].

Take `Cc1ccc(C)c(S(=O)(=O)Nc2ccc(C(=O)NCC(c3ccco3)N(C)C)cc2)c1` (stereo unspecified): the Potency entry in assay [1], in assay [2] and in assay [4] was “inactive” throughout. The activation in assay [3] is 5.83% [at 17.1 µM, percent relative to cAMP agonist control]; in assay [6], 6.54% [at 30.8 µM]. For the same compound, the activity change, negative = inhibition in assay [5] was -1.62% [at 30.8 µM].

As to `Cc1cc(-c2ccc(F)cc2)n2ncc(-c3ccccc3)c2n1`, the Potency result in assay [1], in assay [2], in assay [3], in assay [4], in assay [5] and in assay [6] was “inactive” throughout.

Regarding `Cc1nc2c(C(=O)NCCc3ccc(Cl)cc3)c[nH]n2c(=O)c1Cc1ccccc1F`, in assay [1], the Potency is 84.9 µM (active). Further, the Potency result in assay [2], in assay [3], in assay [4], in assay [5] and in assay [6] was “inactive” throughout.

Turning to `Cc1ccc(S(=O)(=O)NCCC(=O)N2CCC(Cc3ccccc3)CC2)cc1`, the Potency entry in assay [1], in assay [2] and in assay [4] was “inactive” throughout. Also, the activation in assay [3] was 3.1% [at 17.1 µM, percent relative to cAMP agonist control]; in assay [6] it was 8.49% [at 30.8 µM]. For the same compound, the activity change, negative = inhibition in assay [5] was -15.5% [at 30.8 µM].

In the case of `CNC(=O)COC(=O)c1cc(-c2ccco2)nc2ccccc12`, the Potency in assay [1] is 23.9 µM (active). Further, the Potency result in assay [2], in assay [3], in assay [4] and in assay [5] was “inactive” in each case.

As for `O=c1c2cc([N+](=O)[O-])cc([N+](=O)[O-])c2[nH]n1-c1ccccc1`, the Potency in assay [1] is 35.5 µM (active). For the same compound, the Potency result in assay [2] and in assay [4] was “inactive” throughout. For the same compound, the activation in assay [3] was 3.37% [at 17.1 µM, percent relative to cAMP agonist control]; in assay [6] it was 10.6% [at 30.8 µM]. In assay [5], the activity change, negative = inhibition is -31.5% [at 30.8 µM].
